POLH inh: qHTS for Inhibitors of Polymerase Eta; DNA polymerase eta (Homo sapiens), Q9Y253; recombinant Pol eta, fluorescent DNA replication assay; Potency, µM (series often up to 114 µM), for inactives: top-dose activity change, negative = inhibition, actives largely listed as inhibitors; 390,000 compounds, 1.2% hits; further: potency means the concentration at half of the fitted maximal effect; on the % scale 0 is the no-effect control and ±100 the full control effect
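Pol eta at 10 nM preincubated with compounds 15 min at room temperature; reaction started with fluorescent substrate (50 nM final) and read kinetically at 0 and 10 min.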
WRN inhibitor: qHTS for Inhibitors of WRN Helicase | Potency, µM (titrated, usually from 114 µM), for the others: at the highest dose activity change, negative = inhibition, hits mostly inhibitors | 360,000 compounds, 0.46% hits | WRN helicase unwinding, fluorescent forked duplex, kinetic | AID 651768, 2012; further: potency means the concentration at half of the fitted maximal effect; on the % scale 0 is the no-effect control and ±100 the full control effect; nearly all actives have a fitted effect of over 55% in size
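Fluorescence dequenching readout, ex 525 nm/em 598 nm, kinetic mode: forked duplex DNA (100 nM final) with adjacent fluorophore and quencher unwound by WRN (20 nM final) with 2 mM ATP. Compound preincubation 15 min, room temperature.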
POLB inh: qHTS Assay for Inhibitors of DNA Polymerase Beta; P06746; Pol beta primer extension/strand displacement, fluorescence kinetic; Potency, µM (doses to about 114 µM), inactives show at the highest dose activity change, negative = inhibition, actives largely listed as inhibitors; 340,000 compounds, 1.3% hits; AID 485314, 2010; further: potency means the concentration at half of the fitted maximal effect; on the % scale 0 is the no-effect control and ±100 the full control effect
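Homogeneous kinetic assay of primer extension and strand displacement by 10 nM Pol beta, preincubated 15 min at room temperature with compound before 50 nM substrate (final) was added. Read at 0 and 10 min; four-parameter Hill fit.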
Pol kappa inh: qHTS for Inhibitors of Polymerase Kappa | 400,000 compounds, 0.53% hits | purified Pol kappa, fluorescent DNA synthesis assay, 10 min | Potency, µM (titrated, usually from 107 µM), inactives show at the top dose activity, negative = inhibition, hits mostly inhibitors | AID 588579, 2011 | DNA polymerase kappa (Homo sapiens), Q9UBT6; further: potency means the concentration at half of the fitted maximal effect; on the % scale 0 is the no-effect control and ±100 the full control effect
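50 nM final substrate added after 15 min RT preincubation of 10 nM Pol kappa with compound; fluorescence read at 0 and 10 min.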
Pol iota inh: qHTS for Inhibitors of Polymerase Iota. Pol iota fluorescent replication assay, 10 min. Potency, µM (doses to about 115 µM), for inactives: at the top dose activity, negative = inhibition, hits mostly inhibitors. 390,000 compounds, 1% hits. AID 588590, 2011; further: potency means the concentration at half of the fitted maximal effect
Target sequence (Q9UNA4 whole entry, looked up): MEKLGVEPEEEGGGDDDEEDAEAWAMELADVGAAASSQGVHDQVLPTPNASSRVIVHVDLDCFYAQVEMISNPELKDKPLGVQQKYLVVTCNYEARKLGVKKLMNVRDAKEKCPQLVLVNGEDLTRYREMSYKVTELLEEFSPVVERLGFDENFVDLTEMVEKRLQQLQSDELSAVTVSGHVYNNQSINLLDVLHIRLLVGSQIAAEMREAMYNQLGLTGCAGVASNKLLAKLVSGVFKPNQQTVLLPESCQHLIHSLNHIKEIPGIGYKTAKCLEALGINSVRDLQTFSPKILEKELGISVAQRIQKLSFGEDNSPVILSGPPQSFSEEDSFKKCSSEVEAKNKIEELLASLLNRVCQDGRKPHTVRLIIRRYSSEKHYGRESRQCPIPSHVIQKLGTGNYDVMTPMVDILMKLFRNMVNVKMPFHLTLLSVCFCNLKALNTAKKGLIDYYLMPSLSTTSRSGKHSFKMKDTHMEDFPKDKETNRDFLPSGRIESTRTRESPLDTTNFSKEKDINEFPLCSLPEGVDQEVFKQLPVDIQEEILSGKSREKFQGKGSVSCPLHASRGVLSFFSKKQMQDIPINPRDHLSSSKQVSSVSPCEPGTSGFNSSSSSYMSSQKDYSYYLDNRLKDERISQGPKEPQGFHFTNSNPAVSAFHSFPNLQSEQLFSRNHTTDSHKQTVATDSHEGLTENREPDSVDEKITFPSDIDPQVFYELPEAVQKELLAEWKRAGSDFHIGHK
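Fluorescent replication assay read twice, at 0 min and 10 min after adding 50 nM (final) substrate. Enzyme (10 nM) and compounds were first incubated 15 min at room temperature; enzyme-free buffer wells were negative controls.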
PI5P4K alpha inh: qHTS for Inhibitors of phosphatidylinositol 5-phosphate 4-kinase (PI5P4K); 330,000 compounds, 1.2% hits; PI5P4Kalpha enzyme, ADP-Glo luminescence, 60 min; stronger effect = lower value; max response, %; active means max response of -50% or lower; inconclusive means between -30% and -50%; inactive means -30% or higher; further: value at the top dose of about 77 µM; on the % scale 0 is the no-effect control and ±100 the full control effect
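qHTS, 1536-well: enzyme/substrate mix, compound by pin tool, 5 microM ATP final; RT 60 min; ADP-Glo reagents 1 (45 min) then 2 (30 min); luminescence.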
Starred values were filed as active, the others as inactive; ? = inconclusive; / = not tested or not shown; [ ] = dose if it differs, or a comment. Hits are enriched below; roughly 2.8% of the tested compounds scored in any of these assays. Unless noted, the call rests on the fitted dose curve; in most records, active means well fitted curve in the direction sought with a large enough effect; inconclusive means small, poorly fitted or top-dose-only effect, or another doubt; inactive means no such curve, though single readings can be large; an effect the other way counts as inactive or inconclusive.

SMILES	POLH inh	WRN inhibitor	POLB inh	Pol kappa inh	Pol iota inh	PI5P4K alpha inh
Cc1ccc(CN(C)C(=O)C2CCC(=O)N(CCc3ccccc3)C2)o1 (stereo unspecified)	-6%	7%	25%	9%	-9%	-1
CCOc1ccccc1CNC(=O)c1ccc(Cn2c(=O)c3cccn3c3cccnc32)cc1	-18%	/	34%	-12%	-3%	/
CCC1=NN2C(=N)/C(=C\c3cccn3-c3ccc(Cl)cc3)C(=O)N=C2S1	?	-23%	28µM*	-20%	?	-6
CCOC(=O)C1=C(C)N(CCCC(=O)O)C(=O)NC1c1ccc([N+](=O)[O-])cc1 (stereo unspecified)	-6%	1%	6%	18%	28%	-86*
CCOc1cc(C(=O)Nc2ccc(S(=O)(=O)NC3=NCCCCC3)cc2)cc(Br)c1OC	-22%	-16%	/	-7%	84%	-7
Cc1ccccc1NC(=O)CN1C(=O)S/C(=C\c2ccc(-c3cccc(C(=O)O)c3C)o2)C1=O	?	-11%[57.1 µM]	35µM*	?	?	2
N#Cc1ccc(C2CC(OCCF)=CC(=O)O2)cc1 (stereo unspecified)	/	7%	/	/	/	1
Cc1oc2ncn(C)c(=O)c2c1C(=O)NC(C)c1ccccc1 (stereo unspecified)	-5%	/	-21%	-17%	18%	/
O=C(COC(=O)CC1Sc2ccccc2NC1=O)NCc1ccccc1 (stereo unspecified)	-16%	-14%	/	1%	?	-1
COc1cccc(C2C3=C(N=c4s/c(=C\c5ccc(O)cc5)c(=O)n42)c2ccccc2CC3)c1OC (stereo unspecified)	-15%	1%	6%	-8%	4%	-2
O=C1C(=O)c2c(ccc3ccccc23)-c2ccccc21	7.9µM*	-10%[11.6 µM]	/	-1%	54%	8
Cc1cc(Nc2cccc(C(F)(F)F)c2)n2nc(C)nc2n1	-19%	-3%	-26%	-3%	20%	1
CCOC(=O)c1sc(NC(=O)c2ccc(=O)[nH]c2)nc1C	?	-32%	14%	6%	14%	-11
Cc1ccc(CNC(=O)CCS(=O)(=O)c2ccc3c(c2)oc(=O)n3C)cc1	-8%	-4%	29%	14%	14%	-8
COc1ccc(S(N)(=O)=O)cc1C(=O)OCC(=O)N1CCCC(C)C1 (stereo unspecified)	-6%	7%	/	3%	17%	6
Cc1nc2ccc(NC(=O)c3cc([N+](=O)[O-])cc([N+](=O)[O-])c3Cl)cc2s1	?	10µM*	-1%	-9%	?	-28
COc1cc(/C=C2\SC(=O)N(c3ccc(Cl)cc3)C2=O)cc([N+](=O)[O-])c1O	-15%	?	56µM*	?	6.3µM*	-51*
O=C(Cn1ncc2c(=O)oc3ccccc3c21)NCc1ccccc1Cl	4%	/	6%	-6%	-6%	/
Cc1cc(-c2csc(NC(=O)c3ccc(=O)[nH]c3)n2)c(C)n1Cc1ccccc1	-14%	-1%	20µM*	-7%	3%	-23
O=C(/C(=N/N=C/c1ccc(O)c(O)c1O)c1ccccc1)c1ccccc1	?	-31%	3.5µM*	-32%	18µM*	-65*
CC(C)(C)c1ccc(-c2nc(SCCOc3ccc(Cl)cc3)n3[nH]c(=O)cc3n2)cc1	50µM*	/	?	-19%	11%	/
Cc1ccccc1NC(=O)C(=Cc1ccc(C(=O)O)cc1)C(=O)Nc1ccccc1C	56µM*	-19%	5%	-3%	?	0
Cc1ccc(C(=O)COC(=O)C2CC3CCCC(C2)C3=O)cc1[N+](=O)[O-] (stereo unspecified)	-9%	-2%	/	-7%	?	-5
O=C(CSc1nc(=O)n(Cc2ccncc2)c2c1CCC2)Nc1cccc(F)c1	-5%	/	1%	-14%[60.1 µM]	21%	/
Cc1ccc(/C=C(\C#N)C(=O)Nc2cccc(Br)c2)o1	/	/	31%	-23%	-15%	/
SMILES	POLH inh	WRN inhibitor	POLB inh	Pol kappa inh	Pol iota inh	PI5P4K alpha inh
CC(=O)Nc1ccc(SCC(=O)Nc2cc(C)on2)cc1	-21%	-11%	0%	-10%	126%	7
CCOc1c(OC(C)=O)ccc(/C=C/c2ccc3cccc(OC(C)=O)c3n2)c1[N+](=O)[O-]	-14%	-15%	2%	-15%	3%	/
O=C1NC[C@H](Cc2ccccc2)N(CC2CCN(CC3CCCC3)CC2)C1=O	-4%	4%[11.6 µM]	/	-9%	?	6
CNS(=O)(=O)c1cn(CC(=O)Nc2cccc(C(F)(F)F)c2)cc1S(=O)(=O)NC	-15%	/	-17%	2%	23%	/
O=C(CSc1nnc(SCc2cccc3ccccc23)s1)N=Nc1c(O)[nH]c2ccccc12	/	/	13µM*	/	/	/
CC(Sc1nnc2c(n1)[nH]c1ccccc12)C(=O)N(C)C1CCCCC1 (stereo unspecified)	-8%	-29%	2%	-6%	33%	0
Cn1c(-c2ccccc2)c(/C=N/NC(=O)c2ccc(O)cc2)c2ccccc21	-15%	-7%	3%	-1%	25%	-95*
CCN(c1ccccc1)S(=O)(=O)c1ccc2[nH]cc(C(=O)NCc3ccc(C)cc3)c(=O)c2c1	?	/	?	-8%[60.1 µM]	89µM*	/
COC(=O)c1ccc(/C=N/n2c(C)nc3ccccc3c2=O)cc1	-1%	-3%	10%	-6%	-28%	-12
COc1ccc(OC)c(NC(=O)c2cc(-c3cc(C)ccc3O)n[nH]2)c1	-28%	5%	-28%	-7%	25µM*	2
CC(C)CC(=O)Nc1nc(=S)ss1	1%	-33%	2%	-6%	?	-53*
CC(=O)c1cccc(NC(=O)c2ccc([N+](=O)[O-])o2)c1	-14%	-1%[11.6 µM]	/	-22%	79µM*	2
CC1CCN(S(=O)(=O)c2ccc(NC(=O)C3CCCCC3C(=O)O)cc2)CC1 (stereo unspecified)	-10%	-27%	/	-20%	18%	?
COc1ccc(CNc2ccnc(-c3cccc(C#N)c3)n2)c(OC)c1	/	/	/	-6%[60.1 µM]	/	/
CCCn1c(C)nc2c(c1=O)c1nc3ccccc3nc1n2CCC1=CCCCC1	-16%	-10%	1%	-2%	8%	12
CC(=O)Oc1ccc2c(c1)O/C(=C\c1ccncc1)C2=O	1%	-11%	1%	-17%	-1%	-53*
CC(C)n1c(=O)[nH]c2ccccc21	-12%	-3%	36%	-5%	19%	/
Cc1cccc(C)c1OCc1cn(CC(=O)c2ccc(O)cc2)nn1	0%	-10%	/	-2%	7.9µM*	-5
C/C=C\C(=O)Nc1cccc(C2=NOC3(C2)C[C@@H](C(N)=O)N(C(=O)C2(C)CC2)C3)c1 (stereo partly specified)	-12%	8%	-8%	-4%	-5%	-3

Screens deposited in PubChem BioAssay by National Center for Advancing Translational Sciences (NCATS).
